In the library only some 4.7% were active in any assay of this set; here they are far more common.
TIM10 inh – TIM10 yeast growth inhibition; S. cerevisiae TIM10 strain growth, BacTiter-Glo luminescence, 24 h; inhibition, % at 10 µM; 1.4% of 330,000 active; AID 463195;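 active = inhibition of 40% or more at the single tested concentration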;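 also: wild-type TIM10 isogenic control strain grown at permissive 25 °C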
tim10-1 inh – growth inhibitors of tim10-1 mutant yeast; AID 463190; S. cerevisiae tim10-1 ts strain growth, BacTiter-Glo, 24 h; 2.2% of 330,000 active; inhibition, % at 20 µM;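 active = inhibition of at least 40%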;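 also: mutant grown at 25 °C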
tim23-1 inh – inhibits growth of tim23-1 mutant yeast; S. cerevisiae tim23-1 growth, BacTiter-Glo luminescence, 24 h; inhibition, % at 20 µM; 1.3% of 330,000 active; AID 463212;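 active = growth inhibition of the mutant yeast at or above 50%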;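 also: temperature-sensitive mutant grown at 25 °C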
Calb FLC – C. albicans growth modulation with fluconazole; growth inhibition, % (test concentration not listed); 0.57% of 300,000 active; C. albicans CaCi-2 (fluconazole-resistant clinical isolate) + fluconazole, Alamar Blue growth, 48 h; AID 1979;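 active = growth inhibition above about 58% in most replicates, limit read from the data, passing the limit was not always enough; inconclusive = exactly half the replicates above a set limit; inactive = most replicates below a set limit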;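 also: all wells also contain fluconazole at 8 µg/ml as a sub-toxic cotreatment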
PfHsp90 yeast 2 – reduces growth (ATP signal) of yeast expressing P. falciparum Hsp90; S. cerevisiae expressing PfHsp90, BacTiter-Glo ATP, 48 h; yeast lacking PDR1 and PDR3 efflux regulators; inhibition, % at 9.4 µM; 0.32% of 310,000 active;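 active = every replicate shows inhibition above about 80%, whatever the replicate mean, limit read from the data; inconclusive = mean inhibition reaches the set limit but some replicate falls short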
SKKanGAS inh – inhibitors of SKKanGAS S. pyogenes growth in kanamycin (SK-promoter or general growth effect); BacTiter-Glo, 6 h; inhibition, % at 7.5 µM; 1.3% of 300,000 active; AID 1662;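 active = mean replicate score, as percent of positive control median, at least 50; inconclusive = mean below 50 but one replicate at or above 50; inactive = mean and every replicate below 50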;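 also: strain carries kanamycin resistance gene driven by streptokinase promoter and grows in 40 µg/ml kanamycin; loss of luminescence reflects streptokinase promoter inhibition or plain growth inhibition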
tim10-1 conf – tim10-1 yeast growth inhibition, confirmed; 56% of 7,400 active; S. cerevisiae tim10-1 ts strain growth, BacTiter-Glo, 24 h; inhibition, % at 20 µM; shares compounds with tim10-1 inh; AID 463213;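 active = inhibition of yeast growth at or above a set limit in either of two repeat tests at 20 µM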;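 also: tim10-1 mutant grown at permissive 25 °C to find synthetic lethal compounds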
A number is an active result; . = inactive; ? = inconclusive; / = no result shown.

SMILES	TIM10 inh	tim10-1 inh	tim23-1 inh	Calb FLC	PfHsp90 yeast 2	SKKanGAS inh	tim10-1 conf
CN(C)S(=O)(=O)c1cccc(-c2cn3ccccc3n2)c1	.	.	.	.	.	.	/
CCC(=O)Nc1ccc2c(c1)C(=O)N(C)C2=O	.	.	.	.	.	.	/
CCOC(=O)/C=C/C(=O)Nc1ccccc1C(=O)NC1CCCCC1	.	46.3	.	.	.	.	.
C(=N\Nc1nc2ccccc2[nH]1)/c1cccs1	.	.	.	.	.	.	/
O=C(/C=C/c1ccncc1)c1ccc2c(c1)OCCO2	.	46	.	67	.	.	38
COc1ccccc1C(=O)NNC(=O)c1ccc(C)cc1	.	.	.	.	.	.	/
N#CC(CC(=O)c1ccc(F)cc1)c1ccc2c(c1)OCO2 (stereo not given)	.	41	.	.	.	.	31
COc1ccc(C(=O)OCC(=O)NC2CCCCCC2)c(OC)c1	.	.	.	/	/	/	/
CN(CC(=O)Nc1ccc(F)c(F)c1F)C(=O)CCN1C(=O)C2CCCCC2C1=O (stereo not given)	.	.	.	/	.	/	/
COc1ccc(Cl)cc1Nc1nc(N)nc(C(F)(F)F)n1	.	48	.	.	/	.	.
COc1cccc(NC(=O)CSc2nnnn2C2CCCC2)c1	.	.	.	.	.	.	/
COc1ccc(/C(N)=N/OC(=O)CCC2CCCC2)cc1OC	.	46	.	.	.	.	37
O=C(Cc1coc2ccc3ccccc3c12)N1CCCC1	.	.	.	.	.	.	/
C/C(=N\OCc1ccc(C#N)cc1)c1ccc(S(=O)(=O)N(C)C)cc1	.	42	.	.	.	.	41
O/N=C/c1ccc(OCc2ccccc2F)c(Cl)c1	.	41	.	?	.	.	.
CC(=O)c1cccc(NC(=O)COc2ccccc2C(=O)c2cc(C#N)c(=O)n(C3CCCCC3)c2)c1	.	.	.	.	.	.	/
Cc1ccc(C)c(N(CC(=O)NCc2ccco2)C(=O)CCC(=O)Nc2nccs2)c1	.	.	.	.	.	.	/
O=[N+]([O-])c1ccc(Cl)c(/C=N/n2c(C3CCCCC3)n[nH]c2=S)c1	.	.	.	.	.	.	/
CCOC(=O)c1c(NC(=S)N2CCN(C)CC2)sc(C)c1-c1ccccc1	.	42.9	.	.	.	50.1	31.4
CCCN(CCC)CCNC(=O)C1CCN(S(=O)(=O)c2cccc3nsnc23)CC1	.	.	.	.	.	.	/
COc1ccc(OC)c(NC(=O)Cc2coc3ccc4ccccc4c23)c1	.	42	.	.	.	.	.
C/C(=N\NC(=O)c1ccccc1C)c1cccnc1	.	.	.	.	.	.	/
O=C(CNc1cccc2ccccc12)N/N=C/C(Br)=C/c1ccccc1	.	41.3	.	.	.	.	31.1
CC(/C=N/Nc1nc(C)cc(C)n1)=C\c1ccc(C(C)C)cc1	.	46.5	.	.	.	.	35.1
Cc1nc2ccccc2c2oc(C(=O)N3CCC(C)CC3)cc12	.	46.2	.	.	.	.	.
SMILES	TIM10 inh	tim10-1 inh	tim23-1 inh	Calb FLC	PfHsp90 yeast 2	SKKanGAS inh	tim10-1 conf
COc1ccc(CN(C)C(=O)COC(=O)c2cc([N+](=O)[O-])ccc2N2CCCC2)c(OC)c1OC	.	.	.	/	.	/	/
CC(C)(C)c1ccc(NC(=O)CNC2CCCc3ccccc32)cc1 (stereo not given)	.	42	.	.	.	.	.
COc1ccccc1CN1CC(=O)N2CSC[C@H]2C1=O	.	.	.	.	.	.	/
N/C(=N\OC(=O)CC1CCCCC1)c1ccc(Br)cc1	.	.	.	.	.	.	/
COc1ccc(C2C=C(C34CC5CC(CC(C5)C3)C4)NC(=S)N2)cc1OC (stereo not given)	.	55.6	.	.	.	.	.
O=C(O)c1ccc(C=C(c2nc3ccccc3s2)c2nc3ccccc3s2)cc1	.	59	.	.	.	.	45
O=C(c1ccnc(Cl)c1)N1CCCC(N2CCN(c3ccccc3F)CC2)C1 (stereo not given)	.	.	.	.	.	.	/
O=C(Cc1ccc(S(=O)(=O)N2CCCCC2)s1)Nc1ccc(F)c(F)c1	.	47	.	.	.	.	.
Cc1cccc(NS(=O)(=O)c2cccc(C(=O)NCCCN3CCOCC3)c2)c1	.	.	.	.	.	.	/
Cc1nn(-c2ccc(Cl)cc2)c2[nH]c(CCl)cc(=O)c12	.	62	.	.	.	.	32
N/C(=N\OC(=O)COc1ccc2ccccc2c1Br)c1cccnc1	.	.	.	.	/	.	/
CC(C)(C)n1nnnc1C(c1ccccn1)N(Cc1ccccc1)Cc1ccc(Cl)cc1 (stereo not given)	.	50	.	.	.	.	31
O=C(COc1ccccc1Cl)NCCCNC(=O)c1cnccn1	.	.	.	.	.	.	/
O=C(Cc1ccsc1)Nc1ccccc1F	.	.	.	.	.	.	/
COc1ccc(OC)c(CNS(=O)(=O)c2cc(CN3C(=O)c4cccnc4C3=O)ccc2OC)c1	.	.	.	.	.	.	/
COc1ccccc1OCCCOc1ccc(/C=C2\SC(=O)NC2=O)cc1OC	.	.	.	.	.	.	/
CC(NC(=O)C12CC3CC(CC(C3)C1)C2)c1ccc2c(c1)OCCO2 (stereo not given)	.	45.1	.	.	/	.	.
CCc1nc(SCC(=O)O)c2c3c(sc2n1)COC(C)(C)C3	.	.	.	.	.	.	/
COc1ccccc1NC1CCCCC1NS(=O)(=O)c1ccccc1 (stereo not given)	.	43	.	.	.	.	.
Nc1ccccc1-c1nnc(-c2ccc(-c3ccccc3)cc2)o1	.	46.8	.	.	/	.	.
C/C(CCc1oc2ccc(Cl)cc2c1-c1ccc(C)o1)=N\O	.	42	.	.	.	.	43
OCC1(CO)COC(CCc2ccccc2)=N1	.	.	.	.	.	.	/
CCOC(=O)c1sc(NC(=O)C2CC2)cc1C	.	54.5	.	.	.	.	.
Nc1nonc1-n1nnc(C(=O)c2ccccc2)c1-c1ccccc1	.	40.9	.	.	.	.	.
Cc1ccc(S(=O)(=O)NC(=NC2CCCCC2)c2ccc(Cl)cc2)cc1	.	.	.	.	.	.	/
COc1ccc(Nc2nnc(SCC3CCCO3)s2)cc1 (stereo not given)	.	46	.	.	.	.	.
O=C(Nc1ccc(F)cc1F)c1cccc(S(=O)(=O)N2CCCCC2)c1	.	46	.	/	/	/	.
O=C(NCc1ccccc1)C(Cc1ccccc1)N1C(=O)C2C3CCC(C3)C2C1=O (stereo not given)	.	40.4	.	.	/	.	.
CCCCN1C(=O)c2ccc(C(=O)NC3(C)CCS(=O)(=O)C3)cc2C1=O (stereo not given)	.	.	.	/	.	/	/

Bioassay records from PubChem BioAssay.
